High-throughput results: PubChem BioAssay, several laboratories
Most compounds without a hit are left out; they make up all but 1.9% or so of the library.
Neddyl block: inhibitors of cullin neddylation, primary screen, biochemical, TR-FRET, uHTS, NAE and Ubc12 | NEDD8-conjugating enzyme Ubc12 (Homo sapiens) + NEDD8-activating enzyme E1 regulatory … | inhibition, % at 25 µM | actives 0.58% (n = 360,000); in the data active = inhibition above about 36%
GSIS activator: GLuc luminescence reporter in INS-1E cells, primary screen for activators of glucose-dependent secretion of insulin; activation, % at 16.6 µM; INS-1E GLuc reporter insulin secretion, 2-3 h; actives 0.61% (n = 370,000); AID 743287, 2014;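 active = lowest replicate activation of at least 40%, so every replicate reaches that level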;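 note: 0% = median of neutral control wells and 100% = median of IBMX positive control wells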
A1 inh: caspase 3/7 activation in MEF A1-2A-BIM cells, primary screen, A1 inhibitor project, cell-based, luminescence, HTS; Caspase-Glo 3/7 luminescence, 3 h; percent of clofoctol response, vehicle zero; caspase activation, % (no concentration beside the values); actives 0.066% (n = 330,000);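 active = over half of replicate activation scores above 10%, or exactly half above 10 with the replicate mean above 10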
dFosB activator: activators of delta FosB homodimer, primary screen, biochemical, fluorescence polarization, TAMRA-CDK5 oligo, single point | actives 0.99% (n = 340,000) | activation, % at 25 µM | AID 493131, 2011 | purified delta FosB; percent of positive-control signal above neutral wells;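 active = mean activation above about 17%, with every replicate also reaching it, limit read from the data, passing the limit was not always enough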
Target sequence (P13346 whole entry, looked up): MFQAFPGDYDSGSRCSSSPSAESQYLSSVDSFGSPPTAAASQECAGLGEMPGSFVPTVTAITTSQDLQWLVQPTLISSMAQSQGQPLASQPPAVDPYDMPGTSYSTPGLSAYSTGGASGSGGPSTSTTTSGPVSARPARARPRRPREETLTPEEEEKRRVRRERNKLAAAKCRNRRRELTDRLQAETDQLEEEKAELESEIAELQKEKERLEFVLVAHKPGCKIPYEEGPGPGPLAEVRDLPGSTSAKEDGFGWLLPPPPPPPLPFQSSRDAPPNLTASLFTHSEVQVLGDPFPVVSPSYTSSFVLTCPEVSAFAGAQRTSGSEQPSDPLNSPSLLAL
Vif imaging: HIV Vif self-association inhibitors, primary screen, imaging, HEK293T, single point; HEK293T cells, Vif self-association by quenched fluorescence, 24 h; inhibition, % at 7.49 µM; actives 0.35% (n = 340,000); AID 602346, 2012; in the data active = inhibition above about 50%, passing the limit was not always enough
Active calls of the source: *; i = inactive; / = no result given; ! = a repeat was not active.

SMILES	Neddyl block	GSIS activator	A1 inh	dFosB activator	Vif imaging
C[C@@H]1CN([C@@H](C)CO)C(=O)c2cc(NC(=O)Nc3ccc(C(F)(F)F)cc3)ccc2O[C@@H](C)CCCCO[C@H]1CN(C)C(=O)Nc1ccccc1	/	-17.9	/	/	/
Cc1cc(=O)[nH]c2c1c(C)nn2C1CCCC1	10.3	53.3*	-0.5	-3.8	-1.4
CCOC(=O)c1c(S(=O)(=O)NCCc2ccc(OC)c(OC)c2)c(C)n(C)c1C	0.9	51.2*	-0.9	-3.2	-2.8
Cc1cccc(N=c2oc3cc(O)ccc3cc2C(N)=O)c1	62.1*	/	-1.4	-5.8	-6.4
CCN(CC)c1ccc(/C=N/Nc2nc3ccccc3[nH]2)cc1	/	-28.6	/	38.8*	-18.4
COC(=O)C1=C(C)N(Cc2ccc(C(F)(F)F)cc2)C(=NCc2ccccc2C(F)(F)F)NC1c1ccc(Cl)cc1 (stereo unspecified)	/	49.1*	/	/	/
CN1CCN(c2ccc(NC(=S)NC(=O)c3cccc4c(Cl)cccc34)cc2)CC1	-7.5	-2.7	2.0	49.1*	-3.9
Cc1cccc(-n2nc(C(=O)c3ccco3)cc(-c3nc4ccccc4[nH]3)c2=N)c1	-4.2	1.4	-0.9	33.5*	-6.2
COc1ccc2c3c([nH]c2c1)[C@H](CO)N(C(C)=O)CC31CCN(C(=O)CN2CCOCC2)CC1	/	17.4	/	/	/
O=C(C[C@@H]1C=C[C@@H](NC(=O)c2ccc3c(c2)OCO3)[C@H](CO)O1)NCc1ccc(F)cc1	/	6.2	/	/	/
Cc1ccc(S(=O)(=O)c2ccc([N+](=O)[O-])cn2)cc1	1.2	45.4*	-1.7	1.5	-0.4
NCc1cc2c3c(c1)CCCN3CCC2	-13.8	8.6	-0.1	40.2*	-17.5
Cc1ccc(S(=O)(=O)C=CS(=O)(=O)c2ccc(C)cc2)cc1	3.2	87.4*	/	/	16.8
O=C1CSC(c2ccc([N+](=O)[O-])cc2)N1C1CCCCC1 (stereo unspecified)	-21.4	86.9*	0.1	-2.0	-6.0
CCCC(=O)Nc1c(C(=O)OCC)oc2ccccc12	2.5	41.0*	-0.2	-1.4	-1.3
COc1ccc2c(c1)CCc1cc(C(=O)O)sc1-2	/	64.9*	-0.5	-3.9	0.5
CCC(=O)N1CC(=O)N2[C@@H](CO)[C@H](c3ccc(C#CC(C)C)cc3)[C@@H]2C1	/	0.9	/	/	/
COc1cccc(NC(=O)N2CC(=O)N3[C@H](CO)[C@H](c4ccc(Br)cc4)[C@H]3C2)c1	/	12.1	/	/	/
COC1=CC(=O)C(OC)=C(OC)C1=O	-0.1	43.6*	/	-1.2	1.5
CNC[C@H]1Oc2c(NC(C)=O)cccc2C(=O)N(C)C[C@H]1C	/	4.2	/	/	/
CC(=Nc1ccccc1)c1sc2ccccc2c1O	44.4*	-6.6	-5.3	-6.6	/
O=c1[nH]c(CSc2nc3ccccc3[nH]2)nc2c1cnn2-c1ccccc1	5.9	-21.4	-1.9	-19.4	-15.3
CCOc1ccc2oc(C(=O)OCC(=O)NCc3ccc(OC)cc3)c(C)c2c1	-24.4	5.2	0.2	-2.1	-10.0
CCCCCn1c(SC(C)C(C)=O)nc2c1c(=O)[nH]c(=O)n2C (stereo unspecified)	-2.2	73.4*	0.0	1.7	1.5
Clc1nc2ccccc2cc1/C=N/Nc1nc2ccccc2[nH]1	-12.2	-20.5	-4.3	17.8*	14.0
SMILES	Neddyl block	GSIS activator	A1 inh	dFosB activator	Vif imaging
CC(=O)NC(=S)Nc1ccccc1F	-2.4	-6.5	-0.2	1.7	58.4*
CN1[C@@H]2c3ccc(-c4cccc(F)c4)c(=O)n3C[C@H]1[C@H](CO)[C@H]2C(=O)NCc1ccccc1	/	8.0	/	/	/
Cc1cc(C)cc(NC(=O)CC2Oc3ccc(C)cc3NC2=O)c1 (stereo unspecified)	-5.5	33.2	0.3	32.2*	-2.3
C=CCNC(=O)COc1coc(CN2CCN(C(=O)c3ccco3)CC2)cc1=O	-0.1	49.2*	0.5	3.1	-1.0
COc1cccc(S(=O)(=O)Nc2ccc3c(c2)[C@H]2C[C@@H](CC(=O)O)O[C@H](CO)[C@H]2O3)c1	/	13.5	/	/	/
COc1ccc(C(=O)Oc2ccc(/C=N/NC(=O)Cc3ccc([N+](=O)[O-])cc3)cc2)cc1	0.0	46.3*	-1.3	-8.8	1.2
COc1cc(NC(=O)c2cccnc2Sc2ccc(C)c(C)c2)cc(OC)c1OC	5.5	-14.8	-0.7	-9.8	-3.0
COCC(=O)Nc1ccc2c(c1)[C@@H]1C[C@H](CC(=O)N(C)C)O[C@H](CO)[C@@H]1O2	/	-7.4	/	/	/
S=C(NC1CC1)N1CCc2ccccc2C1	1.2	-58.3	-0.7	0.9	94.0*
CCOC(=O)c1cc(-c2ccccc2)sc1NC(=S)Nc1cc(C)ccn1	32.3	/	-1.3	5.0	169.1*
COc1ccc(C2NCCc3c2[nH]c2ccccc32)cc1COc1ccc(F)cc1 (stereo unspecified)	0.3	-11.6	1.1	61.8*	/
Cc1cc(Nc2ccc(Cl)cc2)n(-c2ccccc2)n1	7.5	/	-0.8	-7.8	-3.9
COc1ccc(CCNS(=O)(=O)c2cn(C)cn2)cc1OC	3.3	43.7*	-0.4	-0.8	-2.3
Cc1noc(C)c1S(=O)(=O)Nc1ccc2c(c1)C(=O)N([C@@H](C)CO)C[C@@H](C)[C@H](CN(C)C(=O)c1ccccc1)OCCCC[C@H](C)O2	/	-3.5	/	/	/
CCOC(=O)c1nc(SC)n(C)c1C(=O)OCC	11.0	54.1*	0.2	-3.3	-2.9
C[C@@H]1CCCCO[C@@H](CN(C)C(=O)Cc2ccccc2)[C@@H](C)CN([C@H](C)CO)C(=O)c2cc(NC(=O)CCCCCC(=O)Nc3ccccc3N)ccc2O1	/	3.2	/	/	/
Cc1cccc(C)c1NC(=O)Cn1c(=O)c2cccn2c2ccccc21	-14.1	4.7	1.2	29.1*	-4.7
COc1cc(/C=C/c2cc(C(=O)O)c3ccccc3n2)ccc1OC(F)F	40.2*	-6.3	-1.8	-7.9	-3.8
C[C@H]1CN([C@@H](C)CO)C(=O)c2cc(NC(=O)Cn3cnnn3)ccc2O[C@@H]1CN(C)C(=O)Nc1cccc2ccccc12	/	10.7	/	/	/
COc1ccc(C2CC(=O)C(c3ccc(C)cc3)=CN2Cc2ccccc2)cc1 (stereo unspecified)	/	159.4*	/	/	/
CON(C)C(=O)CC1(CN(Cc2ccccc2)C(=O)OC(C)(C)C)CCCCC1	-20.4	3.3	0.6	-14.1	1.4
O=C(C[C@H]1CC[C@H]2[C@@H](COC[C@H](O)CN2Cc2cc(F)ccc2F)O1)NCc1ccc(Cl)cc1	/	-18.9	/	/	/
O=C(O)c1ccc(COc2ccccc2/C=C2\NC(=O)N(Cc3ccc(F)cc3)C2=O)cc1	0.6	16.2	-0.9	-2.5	0.0
